IL1B secr inh: blocks inflammasome-driven IL-1 beta release. activity change, % at 57.5 µM. THP-1 LPS/ATP IL-1B secretion, AlphaLISA, 16 h; hits give low values. hit rate 4.7% among 360,000; in the data active = activity change below about -50%; inconclusive = mostly about -30% to -49%
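Secreted IL-1B measured by AlphaLISA bead assay after 16 h compound exposure of THP-1 cells; compounds (final up to 57.5 uM) added 1 h before LPS (250 ng/mL) and ATP (1.25 mM) stimulation; lower signal means less secretion.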
TDP1 inh: TDP1 (human) enzyme inhibition; Q9NUW8; recombinant TDP1, AlphaScreen DNA substrate cleavage; Potency, µM (doses to about 130 µM), without a hit: top-dose activity change, negative = inhibition, most hits filed as inhibitors; hit rate 0.28% among 350,000; AID 485290; also: potency is read from the fitted curve at half-maximal effect; nearly all actives have a fitted effect of over 40% in size
Target sequence (Q9NUW8 whole entry, looked up): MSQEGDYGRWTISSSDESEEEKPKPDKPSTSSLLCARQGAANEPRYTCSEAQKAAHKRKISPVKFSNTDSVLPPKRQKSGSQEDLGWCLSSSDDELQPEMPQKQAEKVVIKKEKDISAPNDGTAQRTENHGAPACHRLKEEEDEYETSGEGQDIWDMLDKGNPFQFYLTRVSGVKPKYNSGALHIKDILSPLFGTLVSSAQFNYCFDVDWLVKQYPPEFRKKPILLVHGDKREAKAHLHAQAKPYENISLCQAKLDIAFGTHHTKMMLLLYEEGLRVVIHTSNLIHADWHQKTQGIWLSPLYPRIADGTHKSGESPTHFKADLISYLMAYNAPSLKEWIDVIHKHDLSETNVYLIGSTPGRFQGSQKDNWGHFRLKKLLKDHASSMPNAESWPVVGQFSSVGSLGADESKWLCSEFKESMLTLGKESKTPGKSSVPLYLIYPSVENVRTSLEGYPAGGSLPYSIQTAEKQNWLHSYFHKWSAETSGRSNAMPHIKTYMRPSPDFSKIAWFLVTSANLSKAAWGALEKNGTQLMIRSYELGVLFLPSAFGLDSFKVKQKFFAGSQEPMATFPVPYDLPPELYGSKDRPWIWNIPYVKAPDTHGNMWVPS
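Compounds were preincubated with Tdp1 (1 nM final) for 15 min at room temperature before substrate (15 nM final) started a 5 min reaction; beads (10 ug/ml final) were then added for 10 min before AlphaScreen detection.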
Giardia kill: Giardia lamblia killing | Giardia lamblia trophozoite viability | activity change, % at 7.66 µM, hits read low | hit rate 0.15% among 340,000; in the data active = activity change below about -80%; inconclusive = between about -30% and that limit;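 also: parasites exposed to compound for two days anaerobically before the ATP read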
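Giardia lamblia trophozoites (100 cells/well) were incubated with compounds for 48 h at 37 deg C under anaerobic conditions. Viability was read as ATP content by one-step luminescence after 15-30 min at room temperature.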
ELG1 repair inh: blocks ELG1-dependent DNA repair in HEK293T cells. HEK293T ELG1-luciferase reporter, luminescence, 16 h; DNA damage induced by 5-fluorouridine. Potency, µM (series often up to 46.1 µM), inactives show at the top dose activity change, negative = inhibition, actives largely listed as inhibitors. hit rate 2.3% among 330,000. AID 504467; also: potency is read from the fitted curve at half-maximal effect; nearly all actives have a fitted effect of over 55% in size
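DMSO vehicle served as the neutral condition. Each well held 2,000 cells given 5-fluorouridine plus compound; after 16 hr at 37 °C/5% CO2, ONE-Glo was added and luciferase measured 30 min later.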
DT40 TDP1 CPT: DT40-hTDP1 cell growth loss with CPT; chicken DT40 Tdp1-/-;hTDP1 cells + 20 nM CPT, ATP luminescence, 48 h; Potency, µM (titrated, usually from 46.2 µM), without a hit: at the highest dose activity change, negative = growth inhibition, hits mostly inhibitors; hit rate 12% among 420,000; also: potency is read from the fitted curve at half-maximal effect; nearly all actives have a fitted effect of over 55% in size
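Cell growth measured by CellTiter-Glo luminescence after a minimum 48 h, 37 C compound exposure with 20 nM CPT in Tdp1-knockout DT40 cells stably expressing hTDP1, seeded 400/well; qHTS titration format.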
TDP1 cell noCPT: qHTS for Inhibitors of human tyrosyl-DNA phosphodiesterase 1 (TDP1): qHTS in cells in absence of CPT; hit rate 15% among 420,000; Potency, µM (top dose mostly 46.2 µM), for the others: at the highest dose activity change, negative = growth inhibition, usual class: inhibitors; DT40 Tdp1-/- hTDP1 cells, no CPT, ATP luminescence, 48 h; AID 686978, 2013; also: potency is read from the fitted curve at half-maximal effect; nearly all actives have a fitted effect of over 55% in size
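Chicken DT40 Tdp1-/- cells complemented with human TDP1, screened without camptothecin (DMSO vehicle only), 400 cells/well. Compounds pin-transferred, cells incubated at 37 °C for at least 48 hr. Growth read as ATP-dependent luminescence (CellTiter-Glo, 30 min at RT).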
An asterisk follows results filed as active; i = inactive; ? = inconclusive; · = no result given; [ ] = dose if it differs, or a comment. An excerpt weighted towards active compounds, which were near 19% of everything screened. Unless noted, calls follow the shape of the dose curve; as a rule, active = well fitted curve in the direction sought with a large enough effect; inconclusive = small, poorly fitted or top-dose-only effect, or another doubt; inactive = no such curve, though single readings can be large; an effect the other way counts as inactive or inconclusive. % is scaled to controls: 0 for no effect and ±100 for the full control effect.

SMILES	IL1B secr inh	TDP1 inh	Giardia kill	ELG1 repair inh	DT40 TDP1 CPT	TDP1 cell noCPT
COCc1ccc(CN2Cc3ccccc3OC(c3ccccc3OC)C2)o1 (configuration not stated)	·	·	·	·	-11.1%[9.04 µM]	-9.1%
Cc1ccc(CNC(=O)C(=O)Nc2c3c(nn2-c2ccc(F)cc2)CSC3)cc1	·	10.4%	·	·	?	5.17µM*
CC(=O)N1c2ccc(S(=O)(=O)NCCc3ccc(Cl)cc3)cc2CC1C (configuration not stated)	8.0	2.5%	31.9	-2.8%	?	?
Cc1ccc(COc2ccccc2C(=S)N2CCCC2)cc1	7.6	2.7%	6.8	4.0%	?	20.6µM*
O=C(CNS(=O)(=O)c1ccc(F)cc1)N1CCN(c2ccc(F)cc2)CC1	2.9	0.0%	12.9	-20.4%	?	-21.5%
Cc1ccccc1Nc1nc(-c2cccnc2)nc2ccccc12	-13.6	·	-4.5	?	?	20.6µM*
Cc1ccc(S(=O)(=O)N2CCCC2C(=O)Nc2nc3c(s2)CCCC3)cc1 (configuration not stated)	-3.9	4.1%	10.0	-26.4%	?	23.1µM*
COc1cc(-c2nnc3sc(Cc4ccccc4)nn23)cc(OC)c1OC	99.9	2.8%	14.0	-8.5%	20.6µM*	?
CC(=O)Nc1ccc(NC(=O)CSc2nc(C)nc3sc(C)c(C)c23)cc1	-25.9	2.5%	-4.2	-7.2%	1.1%	?
Cc1cc(C)n(-c2ccc(NC(=O)C3CCCCN3C(=O)c3ccoc3)cc2)n1 (configuration not stated)	i	1.1%	-16.4	-0.5%	-18.5%	-10.5%
CC(C)CCN(C(=O)CCCSc1nc2ccccc2[nH]1)c1c(N)n(Cc2ccccc2)c(=O)[nH]c1=O	-96.6*	-11.9%[0.505 µM]	-11.2	-8.4%	-20.8%	-22.0%
CC(=O)c1cccc(-c2ccnc3c2CC(C(=O)Nc2cccc(OC(F)(F)F)c2)O3)c1 (configuration not stated)	-5.8	·	·	·	-4.3%	?
Oc1ccc(Nc2nc(-c3ccccc3)nc3ccccc23)cc1	-93.7*	·	-23.8	?	?	?
O=C(Nc1ccc(F)c(Cl)c1)C1Cc2c(-c3ccco3)ccnc2O1 (configuration not stated)	0.0	·	·	·	23.1µM*	14.6µM*
COc1cccc(CN2CCC2(C)C(=O)NCc2cccc(C(F)(F)F)c2)c1OC (configuration not stated)	-1.2	·	·	·	13µM*	13µM*
COc1ccc(NCc2cc3cc4c(cc3n(CC(=O)Nc3ccc(F)cc3F)c2=O)OCO4)cc1	·	11.3%	·	·	6.51µM*	14.6µM*
CCOC(=O)C1CCCN(S(=O)(=O)c2ccc(S(N)(=O)=O)cc2)C1 (configuration not stated)	-11.9	0.0%	-21.2	?	-1.2%	?
O=C(COCc1cc(-c2ccc(F)cc2)on1)Nc1cccc(C(F)(F)F)c1	·	-2.3%	·	·	?	?
COc1ccc2nc(NCCCNC(=O)c3cc(OC)c(OC)c(OC)c3)c(C#N)cc2c1	29.2	-1.0%	-6.9	15.8µM*	-28.0%	-15.5%
CCn1c(=O)c(C(=O)NCc2ccc(Cl)cc2)c(O)c2ccccc21	19.9	·	8.9	-0.9%	20.6µM*	?
Cc1ccc2cc3c(NC(=O)c4cccnc4)nn(C)c3nc2c1	-10.3	-2.9%	8.8	-29.9%	-25.3%	13µM*
O=C(N/N=C/c1ccc([N+](=O)[O-])cc1)c1ccccc1OCc1ccccc1	21.1	1.6%	-8.0	?	-15.4%	?
O=C(Nc1ccn(Cc2c(F)c(F)c(F)c(F)c2F)n1)c1ccc(COc2ccccc2Cl)cc1	0.0	-0.9%	11.0	-13.1%	-17.8%	?
O=C(Nc1ccc(F)cc1)c1ccc(-n2cnc3cccnc32)cc1	·	5.6%	·	·	·	·
Cc1cc(N)cc(C)c1-c1c(Br)cc(N)cc1Br	14.2	·	3.9	·	13µM*	18.4µM*
SMILES	IL1B secr inh	TDP1 inh	Giardia kill	ELG1 repair inh	DT40 TDP1 CPT	TDP1 cell noCPT
COc1ccc2nc(NC(=O)CCc3ccc(OC)c(OC)c3)sc2c1	-10.2	6.1%	-0.7	-4.8%	-18.6%	?
COc1ccc2cc(C#N)c(N3CCOCC3)nc2c1	23.8	-0.5%	-3.3	-26.5%	?	?
COc1ccc(Cl)cc1-c1cc(C(=O)NCc2ccc(F)cc2)[nH]n1	-17.1	·	·	·	6.51µM*	8.2µM*
O=C(C1CCN(S(=O)(=O)c2cccc3cccnc23)CC1)N1CCn2c1nc1ccccc12	-9.3	5.9%	-17.0	23.1µM*	?	?
COc1ccc(N2CCN(C(=O)CC(C)S(=O)(=O)c3ccc4c(c3)NC(=O)CO4)CC2)cc1 (configuration not stated)	0.0	0.8%	-4.9	13µM*	14.6µM*	13µM*
COC(=O)c1[nH]c2ccc(C)cc2c1NC(=O)CN1CCN(C(=O)c2ccccc2)CC1	27.9	4.1%	0.3	20.6µM*	?	?
COc1ccc(-c2cc(=O)oc3c4c(ccc23)OCN(Cc2cccc(OC)c2)C4)cc1	·	-1.2%	·	·	10.3µM*	16.4µM*
Cc1ccnc(SCC(=O)Nc2sc3c(c2C#N)CCCC3)n1	?	2.0%	-9.9	-15.5%	3.26µM*	2.91µM*
CN1CCN(c2ccccc2NC(=O)c2ccc(-c3ccccc3)cc2)CC1	-59.3*	5.7%	0.4	?	?	16.4µM*
FC(F)Oc1ccc(NC(=S)NC2CCCCCCC2)cc1	-91.1*	-3.2%	0.9	19.0%	?	?
COc1ccc(-c2nc(CSc3nnc(C)n4c3cc3occc34)c(C)o2)cc1OC	·	-2.6%	·	·	10.3µM*	11.6µM*
CCOc1ccc(NC(=O)COC(=O)CN2CCCCCC2=O)cc1	-9.2	0.0%	6.7	-1.6%	-0.9%	-10.2%
Cc1ccc(NS(=O)(=O)c2cccc(C(=O)NNC(=O)c3cccn3C)c2)c(C)c1	-29.3	-1.3%	4.7	-15.0%	-12.7%	-23.4%
COC(=O)C1SCC2C(=O)N(Cc3ccc(Cl)cc3)CC(=O)N21 (configuration not stated)	-7.8	0.0%	-4.2	4.7%	8.9%	-3.6%

Screens (PubChem)
